GBA activity: Glucocerebrosidase | AID 360, 2006 | purified enzyme, resorufin glucoside fluorescence (screen aimed at inhibitors), 20 min | 1.1% of 48,000 active | Lysosomal acid glucosylceramidase (Homo sapiens), P04062 | Potency, µM; in the data active means potency below about 15 µM; inconclusive means mostly about 16 µM to 33 µM;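 further: potency means the concentration at half of the fitted maximal effect; the screen sought inhibitors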
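Compounds titrated against 0.2 nM normal enzyme, 30 uM resorufin beta-D-glucopyranoside substrate, citrate/phosphate buffer with taurocholate and tween-20, pH 5.9. Reaction ran 20 min at room temperature; fluorescence (Ex 548/Em 600) gave AC50.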
AID923: qHTS Assay for Allosteric/Competitive Inhibitors of Caspase-1: Spectroscopic Profiling in AFC Spectral Region. compound fluorescence, AFC spectral region (405/520 nm). AID 923, 2007. Potency, µM (top dose mostly 57.5 µM), inactives show top-dose fluorescence increase, usual class: activators. 1.1% of 75,000 active; further: potency means the concentration at half of the fitted maximal effect; 0% is about no effect
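Titrations up to 57 uM read every 20 sec for 3 min (405/520 nm) with 50 nM caspase 1 and 5 uM Ac-WEHD-AFC, pH 7.5 HEPES buffer. Fluorescence-vs-time intercept gave baseline, scaled against on-plate AFC standard.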
4-MU autofl: qHTS Assay for Spectroscopic Profiling in 4-MU Spectral Region | compound autofluorescence, 340/450 nm, 4-MU equivalents; active compounds read high | max dye-equivalent concentration, M | 11% of 59,000 active; in the data active means max dye-equivalent concentration above about 10 nM; inconclusive means mostly about 1.1 nM to 9.6 nM
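Compounds in 100 mM Tris, pH 8.0, incubated 15 min at room temperature, then fluorescence read at 340 nm excitation/450 nm emission. Signal converted to 4-MU dye-equivalent concentration using an on-plate six-point 4-MU standard curve.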
A350 autofl: qHTS Assay for Spectroscopic Profiling in A350 Spectral Region; AID 590, 2007; Compound autofluorescence, 340/450 nm, Alexa 350 dye-equivalents; active compounds read high; 11% of 59,000 active; max dye-equivalent concentration, M; in the data active means max dye-equivalent concentration above about 10 nM; inconclusive means mostly about 1.1 nM to 9.6 nM
HSD17B inhib: qHTS Assay for Inhibitors of HSD17B4, hydroxysteroid (17-beta) dehydrogenase 4 | 3-hydroxyacyl-CoA dehydrogenase type-2 (Homo sapiens), Q99714 | recombinant HSD17B10, NADH fluorescence kinetic | Potency, µM (titrated, usually from 57.1 µM), inactives show top-dose activity change, negative = inhibition, most hits filed as inhibitors | 7.6% of 75,000 active | AID 893, 2007;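 further: the protocol describes HADH2 (HSD17B10) and not the HSD17B4 of the title; potency means the concentration at half of the fitted maximal effect; on the % scale 0 is the no-effect control and ±100 the full control effect; nearly all actives have a fitted effect of over 70% in size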
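20 nM HADH2, pH 9.0 Tris/Tween; cpd preinc 15 min RT; start w/ 1 mM NAD+ + 90 uM b-hydroxybutyryl-CoA; kinetic fluor ex360/em450 q30s x 4 min; delta last-first.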
HADH2 inhib: qHTS Assay for Inhibitors of HADH2 (Hydroxyacyl-Coenzyme A Dehydrogenase, Type II); 3-hydroxyacyl-CoA dehydrogenase type-2 (Homo sapiens), Q99714; recombinant HADH2, NADH fluorescence, beta-hydroxybutyryl-CoA; Potency, µM (top dose mostly 57.1 µM), without a hit: at the top dose activity change, negative = inhibition, usual class: inhibitors; 3.4% of 73,000 active; further: potency means the concentration at half of the fitted maximal effect; on the % scale 0 is the no-effect control and ±100 the full control effect; nearly all actives have a fitted effect of over 60% in size
Target sequence (Q99714 whole entry, looked up, one chain of several): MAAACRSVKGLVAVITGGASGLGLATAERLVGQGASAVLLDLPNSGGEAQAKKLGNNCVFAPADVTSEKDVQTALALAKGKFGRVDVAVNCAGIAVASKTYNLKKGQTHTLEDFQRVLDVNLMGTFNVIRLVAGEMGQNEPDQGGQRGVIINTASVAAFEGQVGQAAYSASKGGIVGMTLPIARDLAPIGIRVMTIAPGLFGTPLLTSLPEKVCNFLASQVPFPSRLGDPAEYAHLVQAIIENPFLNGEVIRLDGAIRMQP
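Buffer 100 mM Tris-HCl pH 9.0/0.01% Tween-20; HADH2 20 nM; NAD+ 1 mM; beta-hydroxybutyryl-CoA 90 uM (all final). 15 min cpd preincubation, RT.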
The depositor's hits bear a star; [ ] = dose if it differs, or a comment. Rows were chosen to be rich in hits. Some 13% of all compounds tested hit in one or more screens of this group. Unless noted, the call rests on the fitted dose curve; in most records, active means well fitted curve in the direction sought with a large enough effect; inconclusive means small, poorly fitted or top-dose-only effect, or another doubt; inactive means no such curve, though single readings can be large; an effect the other way counts as inactive or inconclusive.

How did C[C@H]1[C@H](NC(=O)/C(=N/OC(C)(C)C(=O)O)c2csc(N)n2)C(=O)N1S(=O)(=O)O (stereo in doubt) do in these assays?
AID923: 3%[25.7 µM]; 4-MU autofl: inactive; A350 autofl: inactive; HSD17B inhib: 1%[25.6 µM]; HADH2 inhib: -15%[25.6 µM]

What do the screens show for `c1ccc2c(-n3ccnc3)nc(-c3ccoc3)nc2c1`?
AID923: 0%; 4-MU autofl: inactive; A350 autofl: inactive; HSD17B inhib: inconclusive; HADH2 inhib: inconclusive

How did CCn1c(SCC(=O)c2cc(OC)ccc2OC)nnc1C1CC1 do in these assays?
GBA activity: >77; AID923: 1%; 4-MU autofl: inactive; A350 autofl: inactive; HSD17B inhib: -5%; HADH2 inhib: 10%

Results for Cc1nc2nc(C)c(CCC(=O)Nc3ccc4c(c3)OCO4)c(C)n2n1 ?
GBA activity: >77; AID923: 0%; 4-MU autofl: inconclusive; A350 autofl: inconclusive; HSD17B inhib: 4%; HADH2 inhib: -3%

What do the screens show for `O=c1cc(-c2ccccc2O)oc2c1ccc1ccccc12`?
AID923: -1%; 4-MU autofl: inactive; A350 autofl: inactive; HSD17B inhib: -9%; HADH2 inhib: 6%

Results for COc1ccc(C(=O)/C=C/Nc2cccc(C)n2)cc1OC ?
4-MU autofl: 1.2e-07M*; A350 autofl: 1.4e-07M*

How did CO/N=C\c1ccc(C(=O)N2[C@H](c3ccc(C)cc3)[C@@H](C)CC[C@H]2C(=O)OC)cc1 do in these assays?
AID923: -1%[11.5 µM]; HSD17B inhib: -2%[11.4 µM]; HADH2 inhib: 10%[11.4 µM]

What do the screens show for `CCCCC(C(=O)NCCC(C)C)N(CCCN1CCOCC1)C(=O)c1snc(C(N)=O)c1N` (centres undefined)?
GBA activity: inactive; AID923: 4%; 4-MU autofl: 1.1e-07M*; A350 autofl: 1e-07M*; HSD17B inhib: inconclusive; HADH2 inhib: -11%

Results for CNC(=O)NC(=O)CSc1ccc(NC(C)=O)cc1 ?
GBA activity: >77; AID923: 0%; 4-MU autofl: inactive; A350 autofl: inactive; HSD17B inhib: 5%; HADH2 inhib: 4%

Results for CCOC(=O)c1c(C)nc(-c2ccccc2)nc1N ?
GBA activity: >77; AID923: 0%; 4-MU autofl: 2.5e-08M*; A350 autofl: 2.5e-08M*; HSD17B inhib: -9%; HADH2 inhib: 352%

How did CCOC(=O)N1CCN(c2nc3ccccc3nc2C(C#N)S(=O)(=O)c2ccc(C)cc2)CC1 (centres undefined) do in these assays?
GBA activity: inconclusive; AID923: 7%; 4-MU autofl: 1.2e-08M*; A350 autofl: 1.2e-08M*; HSD17B inhib: inconclusive; HADH2 inhib: -7%

What do the screens show for `CCCn1c(-c2ccc(F)cc2)nc2c(N3CCCN(Cc4ccccc4)CC3)nc(C)nc21`?
AID923: 1%; HSD17B inhib: 32µM*; HADH2 inhib: -17%

What do the screens show for `COc1ccc(Nc2nc(N)nc(CN3CCOCC3)n2)cc1`?
GBA activity: >77; AID923: 0%; 4-MU autofl: inactive; A350 autofl: inactive; HSD17B inhib: 14%; HADH2 inhib: 1%

Results for CC(=O)OC(Cn1nc(C)cc1C)c1ccccc1 (centres undefined) ?
GBA activity: >77; AID923: 0%; 4-MU autofl: inactive; A350 autofl: inactive; HSD17B inhib: -4%; HADH2 inhib: 1%

What do the screens show for `Cc1cccc(S(=O)(=O)C(C#N)c2nc3ccccc3nc2N2CCOCC2)c1` (centres undefined)?
GBA activity: >77; AID923: 15%; 4-MU autofl: 1.7e-08M*; A350 autofl: 2.3e-08M*; HSD17B inhib: -19%; HADH2 inhib: -13%
